Measurements from PubChem BioAssay AID1159580 (chemical genetic matrix, 2015).
“And” between values parts separate entries of the source, which are not always exact repeats. Equal entries are not always repeated. Screen size: about 5,500 compounds; about 2,000 (36%) were called active. Not shown: some 18% with an inconclusive outcome. Cut-off read from the data, not from the text of the source: active = normalized growth mostly below about 0.91 (no sharp cut-off); inconclusive = no clear call, values can overlap the other calls; inactive = mostly above about 0.92. Some of the results follow.

Experiment: chemical genetic growth profiling, strain panel (AID 1159580);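 note: tested at 20 µM; growth read once vehicle control cultures reached saturation at 30 °C; 1 = growth at the plate median or of vehicle wells; lower values mean less growth of the strain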
Conditions: S. cerevisiae deletion strains, growth OD

Measured: normalized growth

CC(C)=CCc1c2c(c3occ(-c4ccc(O)c(O)c4)c(=O)c3c1O)C=CC(C)(C)O2
inactive: locus YAL021C, strain ccr4, stronger effect = lower value 0.95 | locus YAL026C, strain drs2, stronger effect = lower value 0.945 | locus YAL030W, strain snc1, stronger effect = lower value 0.961 | locus YBL061C, strain skt5, stronger effect = lower value 0.949 | locus YBR009C, strain hhf1, stronger effect = lower value 0.931 | locus YBR023C, strain chs3, stronger effect = lower value 0.937 | locus YBR171W, strain sec66, stronger effect = lower value 0.98 | locus YBR279W, strain paf1, stronger effect = lower value 0.956 | locus YCL011C, strain gbp2, stronger effect = lower value 0.944 | locus YCL016C, strain dcc1, stronger effect = lower value 0.961 | locus YCL069W, strain vba3, stronger effect = lower value 0.992 | locus YCR088W, strain abp1, stronger effect = lower value 0.997 | locus YDL005C, strain med2, stronger effect = lower value 0.988 | locus YDL040C, strain nat1, stronger effect = lower value 1 | locus YDL185W, strain tfp1, stronger effect = lower value 0.966 | locus YDR001C, strain nth1, stronger effect = lower value 1 | locus YDR137W, strain rgp1, stronger effect = lower value 1 | locus YDR159W, strain sac3, stronger effect = lower value 0.959 | locus YDR195W, strain ref2 1.01 | locus YDR297W, strain sur2, stronger effect = lower value 0.924 | locus YDR334W, strain swr1, stronger effect = lower value 0.969 | locus YDR335W, strain msn5, stronger effect = lower value 0.953 | locus YDR392W, strain spt3, stronger effect = lower value 0.782 | locus YEL003W, strain gim4, stronger effect = lower value 0.932 | locus YEL037C, strain rad23, stronger effect = lower value 0.977 | locus YEL061C, strain CIN8 (second series), stronger effect = lower value 0.999 | locus YER016W, strain bim1, stronger effect = lower value 0.989 | locus YER110C, stronger effect = lower value 0.981 | locus YER111C, strain swi4, stronger effect = lower value 0.939 | locus YER155C, strain BEM2 (second series), stronger effect = lower value 0.909 | locus YFR010W, strain ubp6, stronger effect = lower value 0.946 | locus YGL078C, strain dbp3, stronger effect = lower value 0.93 | locus YGL167C, strain pmr1, stronger effect = lower value 0.986 | locus YGL227W, strain vid30, stronger effect = lower value 1 | locus YGL240W, strain doc1, stronger effect = lower value 0.994 | locus YGL253W, strain hxk2, stronger effect = lower value 0.937 | locus YHR013C, strain ard1, stronger effect = lower value 0.947 | locus YHR027C, strain rpn1, stronger effect = lower value 0.932 | locus YHR079C, strain IRE1, stronger effect = lower value 0.926 | locus YHR142W, strain chs7, stronger effect = lower value 0.948 | locus YIL125W, strain kgd1, stronger effect = lower value 0.933 | locus YJL092W, strain hpr5, stronger effect = lower value 0.983 | locus YJL095W, strain BCK1 (second series), stronger effect = lower value 0.961 | locus YJL115W, strain asf1, stronger effect = lower value 0.999 | locus YJL129C, strain trk1, stronger effect = lower value 1 | locus YJL154C, strain vps35, stronger effect = lower value 1 | locus YJL166W, strain qcr8, stronger effect = lower value 0.919 | locus YJR066W, strain TOR1, stronger effect = lower value 0.885
active: locus YBR021W, strain FUR4, stronger effect = lower value 0.518 | locus YBR229C, strain ROT2, stronger effect = lower value 0.548 | locus YBR231C, strain swc5, stronger effect = lower value 0.895 | locus YCL029C, strain bik1, stronger effect = lower value 0.616 | locus YDL035C, strain GPR1, stronger effect = lower value 0.238 | locus YDL074C, strain BRE1, stronger effect = lower value 0.313 | locus YDL101C, strain DUN1, stronger effect = lower value 0.256 | locus YDL134C, strain PPH21, stronger effect = lower value 0.235 | locus YDL192W, strain arf1, stronger effect = lower value 0.66 | locus YDR069C, strain doa4, stronger effect = lower value 0.845 | locus YDR101C, strain arx1, stronger effect = lower value 0.747 | locus YDR162C, strain NBP2, stronger effect = lower value 0.155 | locus YDR318W, strain mcm21, stronger effect = lower value 0.721 | locus YDR388W, stronger effect = lower value 0.776 | locus YDR502C, strain sam2, stronger effect = lower value 0.674 | locus YEL061C, strain CIN8, stronger effect = lower value 0.406 | locus YER015W, strain faa2, stronger effect = lower value 0.909 | locus YER155C, strain BEM2, stronger effect = lower value 0.544 | locus YER167W, strain BCK2, stronger effect = lower value 0.545 | locus YGL086W, strain mad1, stronger effect = lower value 0.67 | locus YGL173C, strain kem1, stronger effect = lower value 0.887 | locus YGL248W, strain PDE1, stronger effect = lower value 0.257 | locus YGR078C, strain PAC10, stronger effect = lower value 0.457 | locus YGR135W, strain pre9, stronger effect = lower value 0.586 | locus YGR252W, strain gcn5, stronger effect = lower value 0.557 | locus YHR079C, strain IRE1 (second series), stronger effect = lower value 0.722 | locus YHR094C, strain hxt1, stronger effect = lower value 0.888 | locus YHR129C, strain ARP1, stronger effect = lower value 0.457 | locus YHR200W, strain rpn10, stronger effect = lower value 0.724 | locus YIL066C, strain RNR3, stronger effect = lower value 0.227 | locus YIL073C, strain SPO22, stronger effect = lower value 0.137 | locus YIR030C, strain dcg1, stronger effect = lower value 0.811 | locus YJL134W, strain LCB3, stronger effect = lower value 0.677 | locus YJL164C, strain tpk1, stronger effect = lower value 0.91 | locus YJL168C, strain set2, stronger effect = lower value 0.916 | locus YJL187C, strain SWE1 (second series), stronger effect = lower value 0.161 | locus YJR043C, strain POL32, stronger effect = lower value 0.255 | locus YJR075W, strain HOC1, stronger effect = lower value 0.468
0.145 (active) and 0.912 (inactive): locus YJL095W, strain BCK1, stronger effect = lower value
0.197 (active) and 0.903 (inactive): locus YHR030C, strain SLT2, stronger effect = lower value
